Sampled rows, rich in hits. Any-hit rate of the full collection: about 6.8%.
KB-V1 cytotox: kills drug-selected multidrug resistant KB-V1 cells | KB-V1 MDR cells viability, CellTiter-Glo, 72 h | Potency, µM (doses to about 46.1 µM), most hits filed as cytotoxic | actives 3.4% (n = 400,000) | AID 1347076; also: nearly all actives have a fitted effect of over 60% in size
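Cytotoxicity toward P-gp-expressing KB-V1 cells was determined as loss of CellTiter-Glo luminescence after 72 h at 37 degrees C. Compounds were tested in quantitative HTS format across a concentration range, with curves fitted to normalized data.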
PINK1 modulator: PINK1 expression modulation. actives 0.2% (n = 410,000). Potency, µM (titrated, usually from 76.6 µM), usual class: activators. AID 624263. PINK1 immunofluorescence, high-content cytometry, 24 h; active = well fitted activation curve with a large enough effect; inconclusive = small, poorly fitted or top-dose-only effect; cell line not stated here; also: nearly all actives have a fitted effect of over 65% in size
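Stable cell line treated 24 h with compounds at 5 concentrations (CCCP controls), then fixed and immunostained for PINK1 plus nuclear and cell stains; PINK1 immunofluorescence quantified by laser-scanning microplate cytometry.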
MCF10A rerep: DNA re-replication induction in MCF 10a cells. MCF 10A DNA re-replication, Hoechst nuclear intensity, 48 h. Potency, µM (doses to about 46.1 µM), actives largely listed as activators. actives 2.9% (n = 350,000). AID 624296; also: nearly all actives have a fitted effect of over 50% in size
KB-3-1 cytotox: kills parental KB-3-1 adenocarcinoma cells; actives 1.4% (n = 400,000); Potency, µM (titrated, usually from 46.1 µM), usual class: cytotoxic; KB-3-1 viability, CellTiter-Glo ATP luminescence, 72 h; AID 1347075; also: nearly all actives have a fitted effect of over 60% in size
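Cytotoxicity measured as CellTiter-Glo luminescence after 72 h at 37 C. Compound titrations were pinned onto drug-naive KB-3-1 parental adenocarcinoma cells grown in DMEM with 10% FBS, and normalized data fitted to concentration-response curves.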
SW480 rereplic: DNA re-replication induction in SW480 cells. actives 1.8% (n = 340,000). Potency, µM (highest dose often 46.1 µM), hits mostly activators. SW480 DNA re-replication, Hoechst DNA content imaging, 48 h; also: nearly all actives have a fitted effect of over 55% in size
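Quantitative HTS format with DMSO vehicle controls; 48 hr drug incubation at 37 C, then 40 min Hoechst staining and scanning imager measurement at 405 nm excitation.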
TSG101-PTAP inh: blocks PTAP/TSG101 interaction to inhibit HIV-1 budding. Q99816. Fluorescence polarization, FITC-PTAP peptide / Tsg101 binding. Potency, µM (series often up to 115 µM), usual class: inhibitors. 340,000 tested, under 10 active. AID 493005; active = well fitted inhibition curve with a large enough effect in the main read-out, with a control signal flat, not every such curve was filed as active; inconclusive = small, poorly fitted or top-dose-only effect, or effect the other way, or a change in a side signal; inactive = no such curve, though single readings can be large or run the other way
Target sequence (Q99816 whole entry, looked up): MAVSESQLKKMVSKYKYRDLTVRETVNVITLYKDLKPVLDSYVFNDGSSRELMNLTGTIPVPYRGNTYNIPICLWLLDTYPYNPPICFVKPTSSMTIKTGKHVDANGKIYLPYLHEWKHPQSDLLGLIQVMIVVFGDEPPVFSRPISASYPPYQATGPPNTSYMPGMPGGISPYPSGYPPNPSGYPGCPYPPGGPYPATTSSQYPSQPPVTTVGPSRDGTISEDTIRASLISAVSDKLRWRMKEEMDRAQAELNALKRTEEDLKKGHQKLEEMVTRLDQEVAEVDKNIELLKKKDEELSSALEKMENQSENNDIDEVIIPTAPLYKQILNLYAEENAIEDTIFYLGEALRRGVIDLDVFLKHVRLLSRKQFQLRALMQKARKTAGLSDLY
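Tsg101 binding domain (10 uM final) was mixed with compound and a FITC-labeled PTAP peptide (50 nM final) in HEPES pH 7.5 buffer with NaCl, Tween 20, EDTA and TCEP; fluorescence polarization was read after 20 min at r.t.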
Large screens that a line does not name were inactive; ! = not confirmed by another sample. Unless noted, calls follow the shape of the dose curve; as a rule, active = well fitted curve in the direction sought with a large enough effect; inconclusive = small, poorly fitted or top-dose-only effect, or another doubt; inactive = no such curve, though single readings can be large; an effect the other way counts as inactive or inconclusive.

CC(=O)c1cccc(-c2ccnc3c2CC(C(=O)NCc2ccco2)O3)c1 (stereo not given)	KB-V1 cytotox 0.92µM, KB-3-1 cytotox 1.2µM (no result: MCF10A rerep, SW480 rereplic, TSG101-PTAP inh)
Cc1ccc(Cn2cc(CN3CC(N4CCN(Cc5ccccc5F)CC4)CS3(=O)=O)nn2)cc1 (stereo not given)	KB-V1 cytotox 10µM, KB-3-1 cytotox inconclusive (no result: MCF10A rerep, SW480 rereplic, TSG101-PTAP inh)
COc1cc(/C=N/O)cc(Br)c1OC	none
O=C(N/N=C/c1ccc(Cl)cc1Cl)c1ccc2nc[nH]c2c1	none
CCOc1ccc(N2C(=O)CC(/C=C3/N(C)c4ccccc4C3(C)C)C2=O)cc1 (stereo not given)	none
Cc1ccc(S(=O)(=O)N2CCOCC2)cc1NC(=O)CNCc1ccccc1Cl	MCF10A rerep inconclusive, SW480 rereplic 5.2µM
O=C(Nc1cccnc1)c1ccc([N+](=O)[O-])o1	KB-V1 cytotox inconclusive, MCF10A rerep 7.31µM, KB-3-1 cytotox inconclusive, SW480 rereplic inconclusive
CCCN1C(=O)C2(c3ccccc31)c1c(oc3ccc(C)cc3c1=O)C(=O)N2CCOC (stereo not given)	none (no result: MCF10A rerep, SW480 rereplic, TSG101-PTAP inh)
CC(C)(C)C(=O)CSc1nc2c(c(-c3cccs3)c1C#N)CCC2	MCF10A rerep 4.1µM, SW480 rereplic inconclusive
CCOc1ncccc1C(=O)OCc1ccc(Cl)cc1	none
Cc1ccc(CNC(=O)Cn2ncc3c(C)n(Cc4ccc(Cl)cc4)c(C)c3c2=O)cc1	none (no result: MCF10A rerep, SW480 rereplic, TSG101-PTAP inh)
CC(C)(C)N(Cc1ccccc1)C(=O)COC(=O)c1ccc(S(=O)(=O)N2CCOCC2)cc1	none (no result: KB-V1 cytotox, KB-3-1 cytotox)
COc1ccc(S(=O)(=O)NCCS(=O)(=O)N2CCN(c3ccccc3F)CC2)cc1	none (no result: KB-V1 cytotox, MCF10A rerep, KB-3-1 cytotox, SW480 rereplic, TSG101-PTAP inh)
CCOCCCNC(=O)C(c1ccccc1)N(Cc1cccs1)C(=O)c1ccc(NC(C)=O)cc1 (stereo not given)	none (no result: MCF10A rerep, SW480 rereplic, TSG101-PTAP inh)
O=C1[C@H](Cc2ccccc2)NCCCC[C@@H](c2ccc(Cl)cc2)N1Cc1ccccc1	KB-V1 cytotox 23µM!, KB-3-1 cytotox inconclusive (no result: TSG101-PTAP inh)
O=C(NCc1ccccc1)C1Cc2c(-c3ccc(Cl)cc3)ccnc2O1 (stereo not given)	KB-V1 cytotox 1.5µM, KB-3-1 cytotox 5.8µM (no result: MCF10A rerep, SW480 rereplic, TSG101-PTAP inh)
COc1ccc(-c2cnc(C)o2)cc1S(=O)(=O)Nc1ccc(C)c(F)c1	KB-V1 cytotox 5.8µM, KB-3-1 cytotox 5.8µM (no result: MCF10A rerep, SW480 rereplic, TSG101-PTAP inh)
CCCc1cc(=O)oc2c3c(cc(OCC(=O)N[C@@H](C)C(=O)O)c12)OC(C)(C)CC3	none
Cc1cccc(-n2c(N)c(-c3nc4ccccc4n3C)c3nc4ccccc4nc32)c1	PINK1 modulator inconclusive, MCF10A rerep inconclusive, SW480 rereplic 5.8µM
OC(CNc1ccnc2cc(Cl)ccc12)CNC1CCCCC1 (stereo not given)	KB-V1 cytotox inconclusive, MCF10A rerep inconclusive, KB-3-1 cytotox inconclusive, SW480 rereplic 23.1µM
CSc1ccc(Cn2c(C)c(C(=O)NCc3ccc(Cl)c(Cl)c3)sc2=O)cc1	KB-V1 cytotox 16.4µM, KB-3-1 cytotox 14.6µM (no result: MCF10A rerep, SW480 rereplic, TSG101-PTAP inh)
CC(/C=C/c1ccc(C)o1)=C\C(=O)O	MCF10A rerep 23µM
COc1ccc(NS(=O)(=O)c2cc(C)ccc2C)cc1	MCF10A rerep inconclusive, KB-3-1 cytotox 7.3µM, SW480 rereplic inconclusive
CCC(c1nnnn1CS(=O)(=O)c1ccc(C)cc1)N1CCN(c2nc3ccccc3s2)CC1 (stereo not given)	KB-V1 cytotox 4.1µM, MCF10A rerep inconclusive, SW480 rereplic inconclusive (no result: PINK1 modulator)
CCN(C(=O)Cn1cnc2onc(-c3ccc(F)cc3)c2c1=O)c1cc(C)ccc1C	none (no result: MCF10A rerep, SW480 rereplic, TSG101-PTAP inh)
COc1ccc(NC(=O)c2cc(-c3ccc(C)o3)nc3ccccc23)c(OC)c1	KB-V1 cytotox inconclusive, SW480 rereplic inconclusive
Cc1cc(C)nc(/N=C(\N)Nc2ccc(-c3ccccc3)cc2)n1	KB-V1 cytotox 16µM, PINK1 modulator inconclusive, MCF10A rerep inconclusive, KB-3-1 cytotox 16µM
COc1ccc(NC2=CC(=O)CC(c3ccccc3)C2)c(OC)c1 (stereo not given)	KB-V1 cytotox 2.59µM, KB-3-1 cytotox inconclusive
CCCSc1ncc(Cl)c(C(=O)N2CCN(c3cccc(Cl)c3)CC2)n1	none (no result: KB-V1 cytotox, MCF10A rerep, KB-3-1 cytotox, SW480 rereplic, TSG101-PTAP inh)
